Here are results for 38 compounds from PubChem BioAssay (NCATS).

Inconclusive results are not listed. Unmarked numbers belong to inactive results. Calls of active or inactive are those of the source. Calls follow the shape of the dose curve; as a rule, active = well fitted cell-killing curve with a large enough effect; inconclusive = small, poorly fitted or top-dose-only effect, or effect the other way; inactive = no such curve, though single readings can be large or run the other way.

Experiment [1] is described as follows: Viability qHTS for spleen associated tyrosine kinase inhibitor (SYKi) naive MV4-11 cells (AID 1963823). Also: nearly all actives have a fitted effect of over 40% in size. A digest of the protocol:
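Seeding of 500 SYKi-naive MV4-11 cells per well onto pre-dispensed compounds preceded a 72 hr incubation at 37 C. Luminescent CellTiter-Glo signal, read after 10 min at room temperature, reflected viable cells.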
For orientation: In qHTS, concentration-response curves come from the screen itself.

Experiment [2] in a line: Viability qHTS for spleen associated tyrosine kinase inhibitor (SYKi) drug resistant MV4-11 cells (AID 1963824). Also: nearly all actives have a fitted effect of over 35% in size. A digest of the protocol:
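CellTiter-Glo luminescence, read 10 min after reagent addition, reports viability after a 72 hr compound exposure. Cells are an MV4-11 line made resistant to SYK inhibition, seeded at 500 per well onto compound-containing plates.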
Potency is read from the fitted curve at half-maximal effect.

In the case of `Brc1ccc([C@H]2CN3CCSC3=N2)cc1`, the Potency result in experiment [1] and in experiment [2] was “inactive” each time.

`CC(C)C(=O)OC[C@H]1O[C@@H](n2ccc(N)nc2=O)[C@](C)(F)[C@@H]1OC(=O)C(C)C`: the Potency result in experiment [1] and in experiment [2] was “inactive” each time.

As for `COc1cc(OC)cc(-c2ccc3c(-c4ccc(F)cc4)[nH]nc3n2)c1`, the Potency result in experiment [1] and in experiment [2] was “inactive” in each case.

Take `COc1cc(CCC2=NN=C(NC(=O)c3ccc(N4C[C@@H](C)N[C@@H](C)C4)cc3)C2)cc(OC)c1`: the Potency in experiment [1] is 0.461 µM (active); in experiment [2], 1.46 µM (active).

Regarding `O=C(CCC1CCN(Cc2ccccc2)CC1)c1ccc2c(c1)NCCCC2`, the Potency in experiment [1] was 23.1 µM (active); in experiment [2], 14.6 µM (active).

With `COC1=CC(=O)O/C1=C(/OC)[C@@H]1O[C@H]1c1ccccc1`, the Potency in experiment [1] is 23.1 µM (active); in experiment [2], 10.3 µM (active).

Consider `O=C(Nc1cccc(C(F)(F)F)c1)c1ccccc1NCc1ccncc1`, for which the values for the Potency in experiment [1] and in experiment [2] were 8.2 µM (active) and 9.2 µM (active), respectively.

As to `COC1=CC(=O)C[C@@H](C)[C@@]12Oc1c(Cl)c(OC)cc(OC)c1C2=O`, the Potency result in experiment [1] and in experiment [2] was “inactive” throughout.

On to `O=c1c2cccnc2n(-c2cccc([N+](=O)[O-])c2)c(=O)n1Cc1ccncc1`, for which the Potency entry in experiment [1] and in experiment [2] was “inactive” each time.

`CC1(CO)CCCC2(C)C1C(OC(=O)c1ccccc1)C=C1C(=O)OCC12O` (stereo unspecified): the Potency is 1.8 µM (active) in experiment [1] and 1.61 µM (active) in experiment [2].

`OC[C@H]1O[C@@H](n2cnc3c(NCc4ccc(O)cc4)ncnc32)[C@H](O)[C@@H]1O`: the Potency is 1.03 µM (active) in experiment [1] and 0.731 µM (active) in experiment [2].

In the case of `N=C(N)c1ccc2nc(-c3cc(CC(=O)NC(CC(=O)O)C(=O)O)cc(-c4cc(S(N)(=O)=O)ccc4O)c3O)[nH]c2c1` (stereo unspecified), the Potency result in experiment [1] and in experiment [2] was “inactive” throughout.

On to `CC1=C2CC(=O)C(C)CC/C=C(\C)CC2OC1=O` (stereo unspecified), for which the Potency entry in experiment [1] and in experiment [2] was “inactive” in each case.

With `Cn1c(=O)c2nc(/C=C/c3cccc(Cl)c3)n(C)c2n(C)c1=O`, the Potency result in experiment [1] and in experiment [2] was “inactive” throughout.

As for `COC(=O)C1=COC(O[C@@H]2O[C@H](CO[C@@H]3O[C@H](COC(=O)/C=C\c4ccc(O)cc4)[C@@H](O)[C@H](O)[C@H]3O)[C@@H](O)[C@H](O)[C@H]2O)C2C(CO)=CCC12` (stereo partly specified), the Potency entry in experiment [1] and in experiment [2] was “inactive” throughout.

`CCC1C(=O)N(C)c2cnc(Nc3ccc(C(=O)NC4CCC(N5CCN(CC6CC6)CC5)CC4)cc3OC)nc2N1C(C)C` (stereo unspecified): the results for the Potency in experiment [1] and in experiment [2] were 0.0259 µM (active) and 0.0116 µM (active), respectively.

For the compound `C[C@@H]1CC[C@@]2(OC1)O[C@H]1C[C@H]3[C@@H]4CC=C5C[C@@H](O)CC[C@]5(C)[C@H]4CC[C@]3(C)[C@H]1[C@@H]2C`, the Potency result in experiment [1] and in experiment [2] was “inactive” throughout.

Consider `CN1CCc2cccc3c2[C@H]1Cc1ccc(O)c(O)c1-3`, for which the Potency was 5.96 µM (active) in experiment [1] and 3.76 µM (active) in experiment [2].

Consider `COc1cc(/C=C/CO)cc(OC)c1O[C@@H]1O[C@H](CO[C@@H]2O[C@H](CO)[C@@H](O)[C@H](O)[C@H]2O)[C@@H](O)[C@H](O)[C@H]1O`, for which the Potency entry in experiment [1] and in experiment [2] was “inactive” throughout.

As for `C=C(C(=O)O)C1CCC2(C)CCC(O)C(=C)C2C1` (stereo unspecified), the Potency result in experiment [1] and in experiment [2] was “inactive” in each case.

`O=C(/C=C/c1ccccc1)OC[C@H]1O[C@@H](OC(=O)c2cc(O)c(O)c(O)c2)[C@H](O)[C@@H](O)[C@@H]1O`: the Potency result in experiment [1] and in experiment [2] was “inactive” in each case.

Take `C=C1C(=O)OC2CC3(C)C(O)C(=O)C=C(C)C3CC12` (stereo unspecified): the Potency in experiment [1] is 23.1 µM (active); in experiment [2] it was 7.31 µM (active).

With `C1N2CN3CN1CN(C2)C3`, the Potency result in experiment [1] and in experiment [2] was “inactive” in each case.

As for `C=C(C)[C@H]1C[C@@H](O)C(=C)CC[C@@H](O)C(=C)[C@@H](O)C1`, the Potency entry in experiment [1] and in experiment [2] was “inactive” in each case.

In the case of `NC(=O)CCCSc1nc(N)nc(-c2c(Cl)cc3c4c(cccc24)COC3)n1`, the Potency in experiment [1] was 0.0651 µM (active); in experiment [2] it was 0.092 µM (active).

For `CSc1ccc2c(c1)C(N1CCN(C)CC1)Cc1ccccc1S2` (stereo unspecified), the Potency in experiment [1] was 11.9 µM (active); in experiment [2] it was 26.6 µM (active).

For the compound `CC(C)=CCC[C@](C)(O[C@@H]1O[C@H](CO[C@@H]2O[C@@H](CO)[C@H](O)[C@H]2O[C@@H]2OC[C@@H](O)[C@H](O)[C@H]2O)[C@@H](O)[C@H](O)[C@H]1O)[C@H]1CC[C@]2(C)[C@@H]1[C@H](O)CC1[C@@]3(C)CC[C@H](O[C@@H]4O[C@H](CO)[C@@H](O)[C@H](O)[C@H]4O[C@@H]4O[C@H](CO)[C@@H](O)[C@H](O)[C@H]4O)C(C)(C)C3CC[C@]12C` (stereo partly specified), the viability (% of control) in experiment [1] is 94.1% [at 9.25 µM]. Also, the viability, % of control in experiment [2] is 92.9% [at 9.25 µM].

For the compound `CC1=C2C(=O)C=C(CO[C@@H]3O[C@H](CO)[C@@H](O)[C@H](O)[C@H]3O)[C@@H]2[C@H]2OC(=O)[C@H](C)[C@@H]2[C@@H](O)C1`, the Potency result in experiment [1] and in experiment [2] was “inactive” throughout.

`Cc1ccc(S(=O)(=O)c2ccc([N+](=O)[O-])o2)cc1`: the Potency in experiment [1] is 0.461 µM (active); in experiment [2], 0.411 µM (active).

As for `C/C1=C/CCC2=CC(OC2=O)C(C)(C)/C=C/C1=O` (stereo unspecified), the Potency in experiment [1] and in experiment [2] was 0.517 µM (active) in each case.

As for `CC(C)=CCCC1(C)/C=C/C(OC(=O)C=C(C)C)C(C)(O)/C=C/C(=O)/C(CO)=C\C1` (stereo unspecified), the Potency was 1.59 µM (active) in experiment [1] and 2.52 µM (active) in experiment [2].

In the case of `O=C1C(Cl)=C(N2CCOCC2)C(=O)N1c1ccc(Cl)c(Cl)c1`, the Potency in experiment [1] was 5.63 µM (active); in experiment [2] it was 5.02 µM (active).

In the case of `CCN[C@@H]1C[C@H](N)[C@@H](O[C@H]2OC(CN)=CC[C@H]2N)[C@H](O)[C@H]1O[C@H]1OC[C@](C)(O)[C@H](NC)[C@H]1O`, the Potency result in experiment [1] and in experiment [2] was “inactive” in each case.

As to `COc1ccc(CCO[C@@H]2O[C@H](CO[C@@H]3OC[C@H](O)[C@H](O)[C@H]3O)[C@@H](O)[C@H](O)[C@H]2O)cc1`, the Potency result in experiment [1] and in experiment [2] was “inactive” throughout.

With `CCN(CC)CCNc1ccc2ncn3c4ccc(O)cc4c(=O)c1c23`, the Potency is 0.164 µM (active) in experiment [1] and 0.291 µM (active) in experiment [2].

Take `CNC(=S)NS(=O)(=O)c1cc(CCNC(=O)c2cc(Cl)ccc2OC)ccc1OC`: the Potency entry in experiment [1] and in experiment [2] was “inactive” each time.

In the case of `CC/C=C\CC1C(CC(=O)O)CCC1OC1OC(CO)C(O)C(O)C1O` (stereo unspecified), the Potency entry in experiment [1] and in experiment [2] was “inactive” throughout.

With `CCC(C)C1NC(=O)C2CCCN2C(=O)C(C(C)C)NC(=O)c2ccccc2NC(=O)C(Cc2ccc(O)cc2)NC(=O)C(C)NC(=O)C(C(C)O)NC1=O` (stereo unspecified), the Potency result in experiment [1] and in experiment [2] was “inactive” throughout.
